Experiment [1] in a line: Viability qHTS for spleen associated tyrosine kinase inhibitor (SYKi) naive MV4-11 cells (AID 1963823). Note: nearly all actives have a fitted effect of over 40% in size. In outline:
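In this viability screen, compounds acted on SYK inhibitor naive MV4-11 cells for three days (72 hr, 37 C). Remaining viable cells were measured by CellTiter-Glo luminescence following a 10 min room-temperature development.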
In general terms: qHTS replaces the single test concentration by a dilution series.

A short description of experiment [2]: Viability qHTS for spleen associated tyrosine kinase inhibitor (SYKi) drug resistant MV4-11 cells (AID 1963824). Note: nearly all actives have a fitted effect of over 35% in size. In outline: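 SYK-inhibitor-resistant MV4-11 AML cells were seeded at 500 per well onto compound and cultured 72 hours (37 °C, 5% CO2). CellTiter-Glo was then added, and after 10 min at room temperature, luminescence gave viability.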
Experiment [3] is described as follows: Quantitative highthroughput screen to assess conditional lethalithy of P12 Ichikawa cells grown in Human Plasma-Like Medium with dialyzed fetal bovine serum (HPLM+ds) (AID 1963879). For Viability: series mostly up to about 46 µM. Note: nearly all actives have a fitted effect of over 35% in size. To be noted: Potency: viability. In outline:
(§1)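 Each medium arm—HPLM with 10% dialyzed FBS, or RPMI1640 with 5 mM glucose and 10% untreated or dialyzed FBS—was screened against an 11-point, 3-fold compound titration for 48 h at 37 °C, with CellTiter-Glo luminescence as endpoint.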

Experiment [4] is described as follows: Quantitative highthroughput screen to assess conditional lethalithy of P12 Ichikawa cells grown in RPMI1640 with untreated serum (RPMI+s) (AID 1963881).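 For Viability: series mostly up to about 46 µM; 100% = DMSO wells and 0% = empty wells without cells.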 Note: nearly all actives have a fitted effect of over 35% in size. To be noted: Potency: viability. In outline: as §1
Experiment [5] can be described thus: Quantitative highthroughput screen to assess conditional lethalithy of SEM cells grown in Human Plasma-Like Medium with dialyzed fetal bovine serum (HPLM+ds) (AID 1963882). Note: nearly all actives have a fitted effect of over 35% in size. In outline:
as §1

Experiment [6] can be described thus: Quantitative highthroughput screen to assess conditional lethalithy of SEM cells grown in RPMI1640 with unreated serum (RPMI+s) (AID 1963883).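 For Viability: 100% = DMSO wells and 0% = empty wells without cells.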 Note: nearly all actives have a fitted effect of over 35% in size. In outline: as §1
Experiment [7] is described as follows: Quantitative highthroughput screen to assess conditional lethalithy of SEM cells grown in RPMI1640 with dialyzed fetal bovine serum (RPMI+ds) (AID 1963884). Note: nearly all actives have a fitted effect of over 35% in size. In outline: as §1
The nature of experiment [8]: Cellular viability qHTS for adrenocortical cancer (ACC) cell line NCI-H295R (AID 1963990). Note: nearly all actives have a fitted effect of over 60% in size. In outline: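 Viability of NCI-H295R after 48 h of treatment (final up to 46 uM) measured through cellular ATP luminescence.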
Experiment [9] in a line: Quantitative highthroughput screen to assess conditional lethalithy of P12 Ichikawa cells grown in RPMI1640 with dialyzed fetal bovine serum (RPMI+ds) (AID 1963880).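 For Viability: 100% = DMSO wells and 0% = empty wells on each plate.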 Note: nearly all actives have a fitted effect of over 35% in size. To be noted: Potency: P12-Ichikawa viability. In outline: as §1
A short description of experiment [10]: Cellular viability qHTS for adrenocortical cancer (ACC) cell line SW-13 (AID 1963989).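 For activity (max response): cells grown in serum-free medium with ITS supplement; % is set by controls: 0 for no effect and ±100 for the full control effect.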 Note: nearly all actives have a fitted effect of over 65% in size. The settings on record: SW-13 ACC cells viability, CellTiter-Glo, 48 h; activity (max response): hits give low values. In outline: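 Here, serum-free SW-13 cultures were dosed up to 46 uM. Following 48 h, ATP-dependent luminescence (CellTiter-Glo) reported viable cells, and logistic modeling produced IC50 values.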

Several values for one entry are separate records, joined by “and”; a condition that tells them apart may be missing. Equal entries are not always repeated. Results filed as inconclusive are left out. Unmarked numbers belong to inactive results. Activity calls are given as the source filed them. Calls come from the whole dose curve; as a rule, active = well fitted curve in the direction sought with a large enough effect; inconclusive = small, poorly fitted or top-dose-only effect, or another doubt; inactive = no such curve, though single readings can be large; an effect the other way counts as inactive or inconclusive.
Potency is the fitted concentration of half-maximal effect.

For `Cc1cc(Nc2cc(N3CCN(C)CC3)nc(Sc3ccc(NC(=O)C4CC4)cc3)n2)n[nH]1`, the Potency in [1] was 0.0461 µM (active); in experiment [2], 0.0291 µM (active); in experiment [3], 0.332 µM (active); in experiment [4], 0.296 µM (active); in experiment [5], 0.418 µM (active); in [6], 0.372 µM (active). In addition, the Potency in [7] was 0.332 µM (active).
`CCCc1cc(=O)[nH]c(=S)[nH]1`: the Potency result in experiment [1], in experiment [2] and in experiment [8] was “inactive” throughout. In addition, the values for the Potency in [3] and in experiment [4] were 10.5 µM (active) and 14.8 µM (active), respectively.
Take `CN(C)CCCN1c2ccccc2CCc2ccc(Cl)cc21`: the Potency is 16.6 µM (active) in experiment [1]; 10.6 µM (active) and 14.8 µM (active) in [2]; 25.1 µM (active) in [8]. For the same compound, the Potency result in [3] was “inactive”.
Regarding `Cc1cc(Nc2cc(CN3CCOCC3)c3nc(C)c(Cc4ccc(Cl)cc4F)n3n2)n[nH]1`, the Potency is 146 nM (active) and 148 nM (active) in experiment [1]; 259 nM (active) and 235 nM (active) in [2]; 7.43 µM (active) in experiment [9]; 1.66 µM (active) in [5]; 2.09 µM (active) in [6]; 1.48 µM (active) in [7]. The Potency in [10] is 2.51 µM (active); in experiment [8], 7.94 µM (active).
Regarding `C[C@H](NC(=O)C(=O)Nc1ccccc1C(C)(C)C)C(=O)N[C@@H](CC(=O)O)C(=O)COc1c(F)c(F)cc(F)c1F`, the Potency in experiment [1] is 2.35 µM (active); in [2] it was 1.86 µM (active); in experiment [3], 20.9 µM (active); in [4], 14.8 µM (active); in experiment [5] it was 5.26 µM (active); in experiment [6], 5.9 µM (active). The Potency in experiment [7] is 5.26 µM (active).
For `Cc1cc(C(=O)NOCCO)c(Nc2ccc(I)cc2F)n(C)c1=O`, the Potency is 0.0525 µM (active) in experiment [1], 0.0411 µM (active) in [2] and 0.0662 µM (active) in experiment [5]. In addition, the Potency result in [3], in experiment [4], in [6] and in [8] was “inactive” throughout.
Consider `C[C@@]1(C(=O)Nc2ccc(F)nc2)CCCN1c1nc(Nc2cc(C3CC3)[nH]n2)c2cccn2n1`, for which the Potency in [1] is 1.46 µM (active); in experiment [2] it was 1.84 µM (active); in [3], 2.96 µM (active); in [5] it was 4.18 µM (active); in experiment [7] it was 3.32 µM (active); in [8], 0.199 µM (active).
As to `CC(C)(O)CNc1nc(Nc2ccnc(C(F)(F)F)c2)nc(-c2cccc(C(F)(F)F)n2)n1`, the Potency in experiment [1] is 14.8 µM (active); in experiment [2], 14.8 µM (active); in experiment [3], 2.95 µM (active); in [4], 2.95 µM (active); in [7] it was 3.31 µM (active).
As to `CN1CCc2c(c3ccccc3n2Cc2ccc(C(=O)NO)cc2)C1`, the Potency in experiment [1] is 26.3 µM (active); in [2] it was 14.8 µM (active); in [4], 13.2 µM (active); in [5] it was 11.8 µM (active); in experiment [8], 28.2 µM (active). The Potency entry in [9] is “inactive”.
As for `Cn1cnc2c(F)c(Nc3ccc(Br)cc3F)c(C(=O)NOCCO)cc21`, the Potency in [1] was 0.206 µM (active); in experiment [2], 0.146 µM (active); in experiment [10] it was 17.8 µM (active). Also, the Potency entry in experiment [3], in experiment [4] and in [8] was “inactive” each time.
As to `CC(C)(O)CC(=O)NCCn1ccc2ncnc(Nc3ccc(Oc4cccc(C(F)(F)F)c4)c(Cl)c3)c21`, the Potency in experiment [1] is 14.6 µM (active) and 16.6 µM (active); in experiment [2], 9.2 µM (active) and 6.61 µM (active); in experiment [3] it was 9.35 µM (active); in [6], 20.9 µM (active); in [10] it was 14.1 µM (active); in experiment [8] it was 8.91 µM (active).
Consider `OCCN1CCN(CCCN2c3ccccc3Sc3ccc(C(F)(F)F)cc32)CC1`, for which the Potency in experiment [1] is 16.8 µM (active) and 5.25 µM (active); in experiment [2], 26.6 µM (active) and 5.25 µM (active); in experiment [3], 7.43 µM (active); in experiment [9], 14.8 µM (active); in [4] it was 11.8 µM (active). For the same compound, in experiment [10], the activity (max response) is 8.75%. The Potency result in [8] was “inactive”.
Turning to `C[C@]1(CO)CN(c2cc(C(=O)Nc3ccc4c(c3)-c3c(c(C(N)=O)nn3-c3ccc(F)cc3)CC4)c(Cl)cn2)C[C@@]1(C)CO`, the Potency was 3.66 µM (active) in [1]; 2.91 µM (active) in experiment [2]; 16.6 µM (active) in experiment [3]; 16.6 µM (active) in experiment [4]; 18.7 µM (active) in [5]; 18.7 µM (active) in [7].
On to `COc1ccc(S(=O)(=O)Nc2cccnc2Nc2ccc(O)cc2)cc1`, for which the Potency in [1] is 0.934 µM (active); in [2], 0.833 µM (active); in experiment [3], 3.32 µM (active); in experiment [4] it was 3.32 µM (active); in [5] it was 2.35 µM (active); in [10] it was 3.16 µM (active).
With `Cc1nc2c(-c3cnc(N)nc3)nc(N3CCOCC3)nc2n1C(C)C`, the Potency in [1] is 0.209 µM (active); in experiment [2], 326 nM (active) and 468 nM (active); in experiment [3], 0.0029 µM (active); in experiment [9], 0.0234 µM (active); in experiment [4] it was 0.0186 µM (active); in experiment [8], 0.562 µM (active).
As to `CN(CC(=O)N(Cc1ccc(C2CCCCC2)cc1)c1ccc(C(=O)O)c(O)c1)S(=O)(=O)c1c(F)c(F)c(F)c(F)c1F`, the Potency in [1] is 4.17 µM (active); in experiment [2] it was 2.63 µM (active); in experiment [3], 20.9 µM (active). Further, the activity (max response) in experiment [10] is -5.17%.
`COc1ccccc1N1CCN(CC(O)COc2cccc3ccccc23)CC1` (stereo not drawn): the Potency result in experiment [1], in [2], in [3] and in experiment [8] was “inactive” in each case. Also, in experiment [4], the Potency was 13.2 µM (active). In [10], the activity (max response) was -10.8%.
Take `NC(=NCCCCCCN=C(N)N=C(N)Nc1ccc(Cl)cc1)N=C(N)Nc1ccc(Cl)cc1`: the Potency in [1] was 2.35 µM (active); in experiment [2], 2.63 µM (active); in experiment [4] it was 20.9 µM (active); in [10], 3.98 µM (active); in experiment [8] it was 17.8 µM (active). For the same compound, the Potency result in [3] was “inactive”.

(Values after PubChem BioAssay (NCATS).)
